# Records with an inconclusive call do not appear. A number with no mark means an inactive call. The call rests on the fitted dose curve; in most records, active means well fitted inhibition curve with a large enough effect in the repeat runs; inconclusive means weak or mixed curves; inactive means flat fitted curve, though single readings scatter. Where a SMILES comes first, the peptide text is derived from it.
# Target: Voltage-gated inwardly rectifying potassium channel KCNH2 (Homo sapiens) (UniProt Q12809)
# Sequence (Q12809 whole entry, looked up): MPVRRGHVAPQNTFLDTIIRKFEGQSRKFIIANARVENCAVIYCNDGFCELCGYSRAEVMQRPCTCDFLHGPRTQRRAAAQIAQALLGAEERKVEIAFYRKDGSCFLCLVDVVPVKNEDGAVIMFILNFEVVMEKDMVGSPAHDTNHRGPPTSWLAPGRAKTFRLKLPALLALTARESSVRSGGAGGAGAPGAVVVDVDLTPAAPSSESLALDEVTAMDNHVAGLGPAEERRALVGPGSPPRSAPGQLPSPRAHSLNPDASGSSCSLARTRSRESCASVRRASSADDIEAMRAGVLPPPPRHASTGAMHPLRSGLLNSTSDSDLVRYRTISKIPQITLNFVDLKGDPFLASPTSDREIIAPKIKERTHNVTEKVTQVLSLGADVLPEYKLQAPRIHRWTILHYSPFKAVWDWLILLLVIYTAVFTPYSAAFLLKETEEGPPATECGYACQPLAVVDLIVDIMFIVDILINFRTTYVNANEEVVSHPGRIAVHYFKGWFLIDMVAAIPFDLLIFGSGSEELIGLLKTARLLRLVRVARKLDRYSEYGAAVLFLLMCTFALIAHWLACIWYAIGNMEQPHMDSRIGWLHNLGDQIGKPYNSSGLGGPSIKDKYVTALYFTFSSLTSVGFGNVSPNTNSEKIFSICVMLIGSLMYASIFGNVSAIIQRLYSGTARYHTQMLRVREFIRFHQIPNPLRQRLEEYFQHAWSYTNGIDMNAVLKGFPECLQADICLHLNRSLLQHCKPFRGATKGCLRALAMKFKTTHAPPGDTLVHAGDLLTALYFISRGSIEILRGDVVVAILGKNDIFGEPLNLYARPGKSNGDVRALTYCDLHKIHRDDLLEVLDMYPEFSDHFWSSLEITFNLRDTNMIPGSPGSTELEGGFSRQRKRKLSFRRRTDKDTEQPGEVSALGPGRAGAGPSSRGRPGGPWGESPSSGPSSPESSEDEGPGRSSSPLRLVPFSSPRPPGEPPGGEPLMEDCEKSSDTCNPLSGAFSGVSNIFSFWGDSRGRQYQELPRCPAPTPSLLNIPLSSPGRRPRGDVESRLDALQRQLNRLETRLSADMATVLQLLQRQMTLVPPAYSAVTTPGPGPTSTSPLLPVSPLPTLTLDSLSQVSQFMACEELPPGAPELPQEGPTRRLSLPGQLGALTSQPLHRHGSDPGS
# Experiment: Human Ether-a-go-go-Related Gene (hERG) channel small molecule antagonists: fluorescence cell-based qHTS assay (AID 1671200); further: nearly all actives have a fitted effect of over 50% in size
# Conditions: hERG-U2OS cells, FluxOR thallium flux fluorescence; series mostly up to 76.8 µM; activity change, negative = inhibition: at the top concentration
# Source text: National Center for Advancing Translational Sciences [NCATS]
# U.S. Environmental Protection Agency [EPA]
# National Institutes of Environmental Health Sciences [NIEHS]
# National Toxicology Program [NTP]
# U.S. Food and Drug Administration [FDA]
# Mutations in the hERG channel cause Long QT (LQT) syndrome. LQT syndrome is a cardiac disorder which can cause ventricle arrhythmia and sudden death. Additionally, compounds which block the hERG channel can cause acquired LQT syndrome. Several FDA approved drugs have been removed from the market due to their hERG blocking activity. A cell-based hERG channel inhibition assay can be used to screen chemical compounds that inhibit hERG channel. This assay measures hERG channel activity using thallium ions as surrogate ions to measure potassium into the cells.
# Tox21 Assay Protocol Summary:
# hERG-U2OS cells were resuspended in culture medium and dispensed into 1536-well, black wall/clear-bottom plates at 1000cells/well/3uL using a Multidrop Combi dispenser (Thermo Fisher, Waltham, MA). After plates were incubated at 37 C overnight, 3 uL of Loading Buffer provided by FluxOR II Potassium Ion Channel Assay kit (Thermo, Carlsbad, CA) was added to each well. The assay plates were then incubated at room temperature in the dark for 1h. […] After the assay plates were incubated at room temperature for 10 min, 1 uL of Stimulus Buffer provided by FluxOR II Potassium Ion Channel Assay kit was added into each well and fluorescence intensity (480nm excitation/540nm emission) was continuously measured for 2 min at 1 second intervals using a Functional Drug Screening System (FDSS) 7000EX kinetic plate reader (Hamamatsu, Japan).
# On the % scale 0 is the no-effect control and ±100 the full control effect.
row,Structure (SMILES),"activity change, negative = inhibition"
1,CCC(C)C(C)=O (stereo not given),4.37%
2,CCOc1cccc(N)c1,1.22%
3,O=C1CCC(=O)N1Cl,5.56%
4,CCCCSCCCC,4.67%
5,C[C@]12CCC(=O)C=C1CC[C@H]1[C@@H]3CC[C@](O)(C(=O)CO)[C@@]3(C)C[C@H](O)[C@@]12F,-0.615% [at 35.3 µM]
6,O=C(O)CSCC(=O)NC1CCSC1=O (stereo not given),0.816% [at 35.3 µM]
7,Cn1nnc2c(C(N)=O)ncn2c1=O,1.47% [at 35.3 µM]
8,CC1=C(C(=O)O)N2C(=O)[C@@H](NC(=O)[C@H](N)C3=CCC=CC3)[C@H]2SC1,12.2% [at 35.3 µM]
9,O=Cc1ccccc1Cl,2.36%
10,CC1(C)[C@H]2CC[C@](C)(C2)[C@H]1O,1.18%
11,C/C(=C1\CCOC(=O)S1)N(C=O)Cc1cnc(C)nc1N,0.424% [at 35.3 µM]
12,CN1CCOC(c2ccccc2)c2ccccc2C1 (stereo not given),1.22% [at 35.3 µM]
13,CN(C)CCOC(=O)C(c1ccccc1)C1(O)CCCC1 (stereo not given),6.01% [at 35.3 µM]
14,CCCCCCC1(C)CCC(=O)O1 (stereo not given),-3.66%
15,CCC(C)OC(C)CC (stereo not given),21.6%
16,OCC(O)CN1CCN(c2ccccc2)CC1 (stereo not given),-1.6% [at 35.3 µM]
17,O=C1OCCO1,-6.48%
18,COCCc1ccccn1,0.74% [at 35.3 µM]
19,COc1cc(/C=C/C(N)=O)cc(OC)c1OC,0.458% [at 35.3 µM]
20,CCCCCCCCCCCCCCCCCC#N,-0.0502%

row,Structure (SMILES),"activity change, negative = inhibition"
1,CC(N)CCCC(C)(C)O (stereo not given),6.07% [at 35.3 µM]
2,NCC1(Cc2noc(=O)[nH]2)CCCCC1,-2.31%
3,O=C1CCCCO1,3.95%
4,O=C=NCC1CCCC(CN=C=O)C1 (stereo not given),3.17%
5,[O-][n+]1cccc(/C(Cl)=N/OC[C@@H](O)CN2CCCCC2)c1,0.681% [at 35.3 µM]
6,CCc1occc(=O)c1O,2.85%
7,CCCCOC(=O)C(C)O (stereo not given),4.34%
8,CC(C)=CCC[C@@](C)(O)[C@H]1CC=C(C)CC1,-1.84% [at 35.3 µM]
9,CC1=C(O)C(=O)C(C)O1 (stereo not given),2.15%
10,Cc1ccc(C)c([N+](=O)[O-])c1,4.23%
11,CC(C)[C@H]1CC[C@H](C)C[C@@H]1O,4.44%
12,OC1(c2ccc(Cl)cc2)CCNCC1,-10.8% [at 35.3 µM]
13,CCCCCCCCCCCCCCCCCCOCCO,3.84% [at 15.8 µM]
14,CC1CC(=O)CC(C)(C)C1 (stereo not given),3.24%
15,CC(Oc1cc(Cl)ccc1Cl)C(=O)O (stereo not given),45.4%
16,O=C1c2ccccc2C(=O)c2cc(Cl)ccc21,-0.029% [at 6.97 µM]
17,Cc1cc(-c2ccccc2)nnc1NCCN1CCOCC1,-10.8% [at 35.3 µM]
18,CC(=O)N[C@@H](CO)C(=O)N[C@@H](CC(=O)O)C(=O)N[C@@H](CCCCN)C(=O)N1CCC[C@H]1C(=O)O (Ac-SDKP-OH),0.0212% [at 35.3 µM]
19,CN(C)CCN(C)CCO,0.409%
20,COC(=O)CCCCC(CCSS/C(CCO)=C(\C)N(C=O)Cc1cnc(C)nc1N)SC(C)=O (stereo not given),-3.88% [at 35.3 µM]

# — PubChem BioAssay (Tox21)
